PubChem BioAssay AID504832 (National Center for Advancing Translational Sciences (NCATS), 2011)
Among all 310,000 compounds or so, about 18,000 (5.8%) were called active. Entries that show only a call come without a potency. Another 22% or so got no clear call; they are omitted. The call rests on the fitted dose curve; in most records, active means well fitted inhibition curve with a large enough effect; inconclusive means small, poorly fitted or top-dose-only effect, or another doubt; inactive means no such curve, though single readings can be large or run the other way. This excerpt belongs to a sample that is enriched for actives.
Potency means the concentration at half of the fitted maximal effect.

Assay: Primary qHTS for delayed death inhibitors of the malarial parasite plastid, 48 hour incubation
Conditions: P. falciparum luciferase growth in erythrocytes; series mostly up to 28.7 µM
In short: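 Compounds are pin-transferred into medium, infected erythrocytes (2% hematocrit, 0.1% parasitemia final) are added, and plates sit one parasite generation at 37 C in 5% CO2. Detection reagent is then added and luminescence measured.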
In the case of `CCN(CC)CCn1c2c(c(SCC(=O)Nc3nc4ccccc4s3)nc1=O)CCCC2`, the Potency is reported as “inactive”. In the case of `CCOc1ccc(N(C(=O)c2snc(C(N)=O)c2N)C(C(=O)NCC2CCCO2)c2c[nH]c3ccccc23)cc1` (centres undefined), the Potency is reported as 5.22 µM (active). With `O=C(Nc1ccccc1C(F)(F)F)N1CCCC1c1cccnc1` (centres undefined) the Potency was “inactive”. With `O=[N+]([O-])C(=c1ccc2c(c1)N1C3=C(CCCC3)CC3CCCCC31N=2)[N+](=O)[O-]` (centres undefined) the Potency was 2.94 µM (active). For `N/C(=N\OC(=O)/C=C/c1ccccc1)c1ccc(Br)cc1`, the Potency was “inactive”. With `O=C(Nc1cccc(Cl)c1N1CCOCC1)c1cccnc1` the Potency was “inactive”. For `COc1cccc(NC(=O)[C@H](Cc2c[nH]c3ccccc23)NC(=O)[C@@H]2Cc3ccccc3CN2)c1`, the Potency was 9.28 µM (active). In the case of `CCCCn1c(SCC(=O)N2CCOCC2)nc2c1c(=O)n(C)c(=O)n2C`, the Potency is reported as “inactive”. With `Cc1ccc(F)cc1NC(=O)Cc1nn(C)c(=O)c2ccccc12` the Potency was “inactive”. With `COc1ccc(F)cc1S(=O)(=O)NCC(c1ccc2c(c1)OCO2)N1CCN(C)CC1` (centres undefined) the Potency was “inactive”. For `Cc1cc(NC(=O)c2ccco2)c(=O)n(Cc2c(F)cccc2Cl)c1`, the Potency was “inactive”. For `CC(C)(C)c1cc(NC(=O)NN2CCOCC2)nn1-c1c(Cl)cc(Cl)cc1Cl`, the Potency was 10.4 µM (active). For `COc1ccc(N2CCC(N3CCN(C)C(CCO)C3)CC2)cc1` (centres undefined), the Potency was “inactive”. With `CCCS(=O)(=O)Nc1ccc(-c2cn3c(n2)SCC3)cc1` the Potency was “inactive”. For `Cc1ccc2c(c1)N(CC(=O)N1CCOCC1)C(=O)CO2`, the Potency was “inactive”. For `COCCn1c(SCc2nc3cc(OC)c(OC)cc3c(=O)[nH]2)nnc1-c1ccncc1`, the Potency was “inactive”. For `CC(C)n1ncc2c(C(=O)NCc3ccccc3CN(C)C)cc(C3CC3)nc21`, the Potency was 11.7 µM (active). For `O=C(OCCN=C1NS(=O)(=O)c2ccccc21)c1cccc([N+](=O)[O-])c1`, the Potency was “inactive”. In the case of `COc1ccc(-c2onc3ccc(C(C)=O)cc23)cc1`, the Potency is reported as “inactive”. In the case of `Cn1cccc1C(=O)NNC(=O)COc1ccc(Br)cc1`, the Potency is reported as “inactive”. In the case of `CN(C)/C=C/C(=O)c1ccccc1F`, the Potency is reported as “inactive”. For `CC(C)c1ccc(S(=O)(=O)N2CCC3(CC2)OCCO3)cc1`, the Potency was “inactive”. In the case of `Cc1ccccc1OCCC(=O)OCC(=O)NCCc1ccc(S(N)(=O)=O)cc1`, the Potency is reported as “inactive”. With `CC(C)c1c(C(=O)N/N=C/c2ccc(-c3ccccc3)cc2)nnn1-c1nonc1N` the Potency was “inactive”. In the case of `CCOC(=O)c1ccccc1NC(=O)COC(=O)CCC(=O)N1CCOCC1`, the Potency is reported as “inactive”. With `O=C(CSc1nc2[nH]ncc2c(=O)[nH]1)Nc1ccc(F)cc1` the Potency was “inactive”. In the case of `Cc1cc(C)cc(OCc2nnc(SCC(=O)Nc3ccccc3)o2)c1`, the Potency is reported as “inactive”. In the case of `CCOc1ccc2[nH]c(=O)c(C(c3nnnn3CCOC)N3CCOCC3)cc2c1` (centres undefined), the Potency is reported as “inactive”. With `CCCCN(C(=O)CCNC(=O)NC12CC3CC(CC(C3)C1)C2)c1c(N)n(CCCC)c(=O)[nH]c1=O` the Potency was 13.1 µM (active). For `CCC1C(C#N)=C(SC)NC2=C1C(=O)CC(C)(C)C2` (centres undefined), the Potency was “inactive”. For `COc1ccc(-n2ncc3c(SCC(=O)NNC(C)=O)ncnc32)cc1`, the Potency was “inactive”. For `O=C(NCCN1C(=O)S/C(=C\c2cccnc2)C1=O)c1cccc(OC(F)F)c1`, the Potency was “inactive”. For `CC(Oc1cccc(Cl)c1)C(=O)NC1CC(C)(C)NC(C)(C)C1` (centres undefined), the Potency was “inactive”. In the case of `Cc1nc(Cl)cc(N/N=C/c2ccccc2)n1`, the Potency is reported as “inactive”. In the case of `Cc1cccc(OCC(=O)NCCCNC(=O)c2ccccn2)c1`, the Potency is reported as “inactive”. With `COc1ccc(CNC(=O)COC(=O)/C=C/c2ccc(S(=O)(=O)N3CCOCC3)cc2)cc1` the Potency was “inactive”. With `O=C(CN1CCOCC1)Nc1ccccc1` the Potency was “inactive”. In the case of `COCCNC(=O)C(c1ccc(C)cc1)N(C(=O)CCC(=O)Nc1ccccn1)c1cccc(C)c1` (centres undefined), the Potency is reported as “inactive”. With `N=c1c2c(-c3ccccc3)c(-c3ccccc3)n(Cc3ccccc3)c2ncn1CCCO` the Potency was 2.33 µM (active). In the case of `CN1C/C(=C/c2cccs2)C(=O)/C(=C\c2cccs2)C1`, the Potency is reported as “inactive”. With `C=CCOc1cccc(CNn2cn[nH]c2=S)c1` the Potency was “inactive”. In the case of `O=S(=O)(O)c1nc2ccccc2n1Cc1ccc(Cl)cc1Cl`, the Potency is reported as “inactive”. With `Oc1c(CN2CCCC2)cc(COCc2ccccc2)c2cccnc12` the Potency was 0.657 µM (active). In the case of `COc1ccccc1C(=O)NCCC(=O)NC1=NCCS1`, the Potency is reported as “inactive”. With `CCCS(=O)(=O)N1CCCC(C(=O)N2CCN(c3ccccc3)CC2)C1` (centres undefined) the Potency was “inactive”. For `Cc1c(Cl)cccc1NC(=O)CCC(=O)N/N=C/c1ccco1`, the Potency was “inactive”. In the case of `Cc1ccc(N(C(=O)c2ccc(CN3CCOCC3)o2)C(C(=O)NCCC(C)C)c2cccs2)c(C)c1` (centres undefined), the Potency is reported as 10.4 µM (active). In the case of `COc1ccc(C(=O)c2c(C)c(CCC#N)n3ccccc23)c(OC)c1`, the Potency is reported as “inactive”. With `CN(CC(=O)Nc1cccc(F)c1)C(=O)C1CSC2(C)CCC(=O)N12` (centres undefined) the Potency was “inactive”. For `CC(=O)Nc1ccc(/C=N/NC(=O)c2cccs2)cc1`, the Potency was “inactive”. For `CN(C)C(=O)c1ccc(NC(=O)COC(=O)c2cc3c(s2)CCCCC3)cc1`, the Potency was “inactive”. In the case of `O=C(Cn1cnc2ccccc2c1=O)Nc1cccc(S(=O)(=O)N2CCCCC2)c1`, the Potency is reported as “inactive”. For `Cc1nc(-c2ccc(F)cc2)c(CC(=O)N2CCN(S(=O)(=O)c3ccc(F)cc3)CC2)s1`, the Potency was “inactive”. For `O=C(CCNC(=O)c1ccc(Br)cc1)Nc1cccc(S(=O)(=O)N2CCCCC2)c1`, the Potency was “inactive”. In the case of `OC(Cn1c2ccccc2c2ccccc21)C[n+]1ccccc1` (centres undefined), the Potency is reported as 7.38 µM (active). With `Cc1ccc(O)c(NC(=O)COc2cc(C)ccc2C)c1` the Potency was 2.94 µM (active). In the case of `COc1ccc(CN(C(=O)CSc2nnc(-c3ccc(OC)c(OC)c3)o2)c2ccc(F)cc2)cc1`, the Potency is reported as 9.28 µM (active). With `CC(C)CN(C(=O)CSc1ncnc2sccc12)C1CCS(=O)(=O)C1` (centres undefined) the Potency was “inactive”. In the case of `Nc1nc(-c2ccccc2)cc(-c2ccccc2)n1`, the Potency is reported as “inactive”. In the case of `CCC(C)n1c(-c2cc(OC)c(OC)c(OC)c2)nc2nc3ccccc3nc21` (centres undefined), the Potency is reported as 13.1 µM (active). In the case of `FC(F)(F)c1cnc(Oc2ccccc2-c2nnc(-c3ccc(Cl)cc3)o2)c(Cl)c1`, the Potency is reported as 4.15 µM (active). For `COc1ccc2c(c1)C(NS(=O)(=O)OCC(Cl)(Cl)Cl)CCC2` (centres undefined), the Potency was “inactive”. With `Cc1cc(Br)ccc1NC(=O)c1sc2ncn(CC(=O)N3CCN(c4ccccn4)CC3)c(=O)c2c1C` the Potency was “inactive”. For `COc1ccc(C(=O)N2CCCN(C)CC2)c(OC)c1`, the Potency was “inactive”. For `COc1ccc(C2=NN(C(=O)CCC(=O)O)C(c3cccs3)C2)cc1OC` (centres undefined), the Potency was “inactive”. For `O=C(CC1C(=O)NCCN1CC(c1ccccc1)c1ccccc1)NCC1CCOCC1` (centres undefined), the Potency was “inactive”. In the case of `Cc1cccc(Cn2c(N3CCN(c4ccccc4)CC3)nc3c2c(=O)n(C)c(=O)n3C)c1`, the Potency is reported as “inactive”. With `Cc1ccc(Cc2nnc(SCC(=O)Nc3ccc(C)cc3C)[nH]c2=O)cc1` the Potency was “inactive”. With `Cc1nn(C(C)C(=O)NCCC2=CCCCC2)c(=O)c2nn(-c3ccccc3)c(C)c12` (centres undefined) the Potency was “inactive”. For `CCC(=O)Nc1nc(C)c(C(=O)Nc2cccc(Cl)c2)s1`, the Potency was “inactive”. With `COc1ccc(N=Nc2c(-c3ccc(OC)cc3)[nH]oc2=O)cc1` the Potency was “inactive”. In the case of `Cc1ccc2c(c1)N(CC(=O)NCCc1ccc(Cl)cc1)C(=O)c1cccnc1O2`, the Potency is reported as “inactive”. With `O=C(Nc1ccc2c(c1)OCCO2)c1ccc(Cl)c(S(=O)(=O)N2CCCCC2)c1` the Potency was 6.57 µM (active). In the case of `COCc1c(C(=O)N/N=C\c2cccnc2)nnn1-c1nonc1N`, the Potency is reported as “inactive”. In the case of `O=C(CCn1nnc2ccccc21)OCC(=O)c1ccc([N+](=O)[O-])cc1`, the Potency is reported as “inactive”. With `O=C1Nc2ccccc2/C1=C/c1ccnc2ccccc12` the Potency was “inactive”. For `Cc1ccc(C(CC(=O)O)Nc2nc(N3CCCCC3)nc(N3CCCCC3)n2)cc1` (centres undefined), the Potency was “inactive”. For `CCC(C)(C)n1nnnc1C(c1cccs1)N1CCN(c2nc3ccccc3s2)CC1` (centres undefined), the Potency was 11.7 µM (active). In the case of `O=c1c2ccccc2oc2nc3n(c(=O)c12)CCCS3`, the Potency is reported as “inactive”. In the case of `CC(=O)COc1ccc2c(-c3ccccc3)cc(=O)oc2c1`, the Potency is reported as “inactive”. In the case of `COc1ccc2cc(S(=O)(=O)Nc3ccccn3)ccc2c1`, the Potency is reported as “inactive”. With `COc1cc(OC)c(S(=O)(=O)Nc2ccccc2C(=O)O)cc1S(=O)(=O)Nc1ccccc1C(=O)O` the Potency was “inactive”. With `Cc1ccc(NC(=O)C2CCN(S(=O)(=O)c3ccc4c(c3)NC(=O)CO4)CC2)cc1C` the Potency was “inactive”. For `CN1C(C(=O)NCC2CC2)CC2Cn3c(nc4ccccc43)C21` (centres undefined), the Potency was “inactive”. In the case of `Cc1cc(NC(=O)COc2ccc([N+](=O)[O-])cc2)no1`, the Potency is reported as “inactive”. For `CCN(CC)S(=O)(=O)c1ccc2[nH]cc(C(=O)NCCc3ccccc3)c(=O)c2c1`, the Potency was 13.1 µM (active). For `CS(=O)(=O)c1ccc(Cl)c(NC(=O)COC(=O)c2ncc(Cl)c(Cl)c2Cl)c1`, the Potency was “inactive”. In the case of `CCOC(=O)c1c(-c2ccccc2)oc2ccc(OC(=O)N(C)C)cc12`, the Potency is reported as “inactive”. In the case of `OCC1(CCOc2ccccc2)CCN(Cc2cn[nH]c2-c2ccccc2)CC1`, the Potency is reported as “inactive”. With `Cn1nc(C(F)(F)F)c2cc(NC(=O)OCC(C)(C)C)sc21` the Potency was 2.33 µM (active). With `Cn1c(=O)n(C)c2cc(C(=O)Nc3ccc(Br)cc3)ccc21` the Potency was “inactive”. With `COc1ccc(S(=O)(=O)n2cnc3ccccc32)c(C)c1` the Potency was “inactive”. With `COc1ccc(NC(=S)NCc2cccs2)c(OC)c1` the Potency was “inactive”. For `COc1ccc(NC(=O)CSc2nc(C)cs2)cc1`, the Potency was “inactive”. In the case of `CCOc1ccc(NC(=O)COc2ccc(C(=O)N3CCC(C(N)=O)CC3)cc2OC)cc1`, the Potency is reported as “inactive”. For `Cc1cccc(C(=O)NCCCN(C)CCCNC(=O)c2cccc(C)c2)c1`, the Potency was “inactive”. With `Cc1ccc(-c2cn(S(=O)(=O)c3cccc([N+](=O)[O-])c3)nc2N)cc1` the Potency was 3.29 µM (active). With `O=C(NC1CCN(S(=O)(=O)c2ccc(F)cc2)CC1)c1ccccc1` the Potency was “inactive”. In the case of `COc1ccc(C(=O)n2nc(C)c(Br)c2C)cc1OC`, the Potency is reported as “inactive”. In the case of `COc1ccc(/C=N/S(=O)(=O)c2ccccc2)cc1OC`, the Potency is reported as “inactive”. For `CN(c1ccccc1)S(=O)(=O)c1cccc(NC(=O)Cc2c(F)cccc2Cl)c1`, the Potency was “inactive”. In the case of `O=C(NC(=S)Nc1ccc(Cl)cc1Cl)C1CC1`, the Potency is reported as “inactive”. For `Cc1nc2ccc(C(=O)N/N=C/c3ccc(O)cc3)cc2[nH]1`, the Potency was “inactive”. With `Cc1ccc(NS(=O)(=O)c2ccc3c(c2)NC(=O)CO3)cc1` the Potency was “inactive”.
